Compound activity as filed in PubChem.
AMA1-RON2 inh: disrupts binding of P. falciparum AMA1 to RON2; hit rate 0.2% among 360,000; AlphaScreen AMA1-biotinylated RON2 peptide binding; Potency, µM (top dose mostly 58.2 µM), for inactives: at the top dose activity change, negative = inhibition, usual class: inhibitors;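 further: 0% = vehicle wells and -100% = peptide control; nearly all actives have a fitted effect of over 45% in size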
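AMA1 (3D7) with his tag at 25 nM final met compounds first, then biotinylated RON2 peptide at 25 nM; detection used donor plus acceptor beads, 10 µg/mL apiece, read by AlphaScreen after 30 min at room temperature.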
Pf growth 48h: P. falciparum growth inhibition at 48 hours (one generation) | P. falciparum luciferase growth in erythrocytes, 48 h | hit rate 5.9% among 310,000 | Potency, µM (doses to about 28.7 µM), without a hit: at the top dose activity change, negative = inhibition, hits mostly inhibitors; further: on the % scale 0 is the no-effect control and ±100 the full control effect
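Growth was read as firefly luciferase luminescence after a 48 h, 37 C, 5% CO2 exposure of compounds to reporter-bearing P. falciparum cultures (0.1% parasitemia, 2% hematocrit final) in Albumax-supplemented RPMI 1640.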
HCV inh: HCV inhibition; Potency, µM (titrated, usually from 41.8 µM), inactives show at the top dose activity change, negative = inhibition, hits mostly inhibitors; hit rate 3.4% among 340,000; Huh7.5.1 HCVcc-Cre infection, luciferase reporter, 44 h; further: on the % scale 0 is the no-effect control and ±100 the full control effect
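Cells seeded at 1,000/well and cultured 4 h, then compounds added followed by HCVcc-Cre virus (~0.5 moi). After 44 h further culture, luciferase substrate was added, plates held 15 min at room temperature, and luminescence read for 15 sec.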
SARS PLP yeast: SARS-CoV PLP inhibition in yeast; Potency, µM (highest dose often 32.9 µM), for the others: top-dose activity, positive = growth rescue, actives largely listed as activators; hit rate 0.19% among 330,000; S. cerevisiae expressing SARS-CoV PLpro, growth rescue; AID 485353; calls by dose curve; further: 0% is about no effect; nearly all actives have a fitted effect of over 55% in size
NS1 inh: blocks influenza NS1 protein function | AID 2326 | hit rate 0.4% among 270,000 | Potency, µM (top dose mostly 46.1 µM), for the others: top-dose activity, positive = more growth; calls by dose curve; further: actives are rising curves; nearly all actives have a fitted effect of over 50% in size
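A cell-based growth assay was used: compounds that relieve NS1-induced slow growth of budding yeast raise OD600. Assay medium was yeast nitrogen base with ammonium sulphate and -URA supplement, pH 6.0, with 2% galactose.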
Pf growth 96h: inhibits malaria parasite growth, 96 h. P. falciparum luciferase reporter growth, 96 h. Potency, µM (titrated, usually from 28.7 µM), inactives show at the highest dose activity change, negative = inhibition, usual class: inhibitors. hit rate 6.9% among 320,000. AID 504834; further: on the % scale 0 is the no-effect control and ±100 the full control effect
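Infected RBCs, 2% Hct / 0.05% parasitemia final; luciferase-reporter P. falciparum; cpd 96 h, 37 C, 5% CO2; luciferase detection reagent; luminescence.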
Numbers without * were called inactive; [ ] = dose if it differs, or a comment. A selection: hits, their analogues and other compounds. The true share with any hit is near 12%. Unless noted, the call rests on the fitted dose curve; in most records, active means well fitted curve in the direction sought with a large enough effect; inconclusive means small, poorly fitted or top-dose-only effect, or another doubt; inactive means no such curve, though single readings can be large; an effect the other way counts as inactive or inconclusive. Potency means the concentration at half of the fitted maximal effect.

How did COC(=O)c1ccccc1NC(=S)N(Cc1ccc2c(c1)OCO2)Cc1cc2ccc(C)cc2[nH]c1=O do in these assays?
AMA1-RON2 inh: 16%; Pf growth 48h: 9.3µM*; HCV inh: inconclusive; SARS PLP yeast: 21%; NS1 inh: inconclusive; Pf growth 96h: inconclusive

What do the screens show for `Cc1cc(NC(=O)CCCN2C(=O)c3cccnc3C2=O)no1`?
AMA1-RON2 inh: -1%; Pf growth 48h: 22%; HCV inh: 10%; SARS PLP yeast: -1%; NS1 inh: 3%; Pf growth 96h: 12µM*

How did O=C(CN1CCCCC1)NNc1nc(-c2ccccc2)c2cc(Br)ccc2n1 do in these assays?
AMA1-RON2 inh: 86%; Pf growth 48h: 0%; HCV inh: 17%; SARS PLP yeast: -1%; NS1 inh: 3%; Pf growth 96h: inconclusive

What do the screens show for `C=CCN1C(=O)/C(=C2/Sc3ccc(OC)cc3N2C)SC1=Nc1cccc(O)c1`?
AMA1-RON2 inh: -14%; Pf growth 48h: 0%; HCV inh: -2%; SARS PLP yeast: 0%; NS1 inh: 4%; Pf growth 96h: -23%

Results for Cn1cnc2c1c(=O)n(Cc1cccc(Cl)c1)c(=O)n2C ?
AMA1-RON2 inh: 5%; HCV inh: -10%; SARS PLP yeast: 0%; NS1 inh: -2%; Pf growth 96h: -16%

Results for CCOC(=O)C1CCCN(CCC(=O)Nc2ccccc2C)C1 (centres undefined) ?
AMA1-RON2 inh: -1%; Pf growth 48h: 0%; HCV inh: -7%; SARS PLP yeast: -1%; NS1 inh: 6%; Pf growth 96h: -1%

What do the screens show for `C[C@H](CO)N1C[C@H](C)[C@@H](CN(C)Cc2ccc3c(c2)OCO3)Oc2ccc(NS(C)(=O)=O)cc2C1=O`?
AMA1-RON2 inh: 7%; HCV inh: -3%; SARS PLP yeast: -2%

What do the screens show for `Cc1ccc(S(=O)(=O)NC(=O)NCc2ccc(F)cc2)cc1`?
AMA1-RON2 inh: 4%; Pf growth 48h: 5%; HCV inh: -1%; SARS PLP yeast: 0%; NS1 inh: 9%; Pf growth 96h: 4.1µM*

Results for CC(=O)NC(Cc1ccccc1)c1ccc2c(c1)OCCCO2 (centres undefined) ?
AMA1-RON2 inh: 4%; Pf growth 48h: -7%; HCV inh: -13%; SARS PLP yeast: -3%; NS1 inh: 11%; Pf growth 96h: -14%

How did CN1CCN(c2ccc(NC(=O)c3ccc(-c4ccc(Br)cc4)o3)cc2)CC1 do in these assays?
AMA1-RON2 inh: inconclusive; Pf growth 48h: 10µM*; HCV inh: 10µM*; SARS PLP yeast: -1%; NS1 inh: 5%; Pf growth 96h: 8%

How did CCCCCCCCCCCCCCCCOCCOCCOCCOCCOCCOCCOCCOCCOCCOCCOCCOCCOCCOCCOCCOCCOCCOCCOCCOCCO do in these assays?
Pf growth 48h: 13µM*; Pf growth 96h: 6.7µM*

What do the screens show for `O=C(NCCCN1CCOCC1)c1ccc(-n2nc(C(F)(F)F)cc2-c2cccs2)cc1`?
AMA1-RON2 inh: -7%; Pf growth 48h: 9.3µM*; HCV inh: inconclusive; SARS PLP yeast: -6%; NS1 inh: 2%

How did CCCCCCN(C(=O)CCCCCN1C(=O)NC(c2ccc(-c3ccccc3)cc2)C(C(=O)OCc2ccccc2)=C1C)C(C(=O)NCCCC)c1ccc(-c2ccccc2)cc1 (centres undefined) do in these assays?
Pf growth 48h: 0.83µM*; SARS PLP yeast: -3%; NS1 inh: 24%; Pf growth 96h: 0.26µM*

Results for CN(C)CC/C=C1\c2ccccc2COc2ccc(CC(=O)O)cc21 ?
Pf growth 48h: 1%; Pf growth 96h: 6%

What do the screens show for `Cc1ccc(C2C3=C(CCCC3=O)Nc3[nH]c(=S)[nH]c(=O)c32)cc1` (centres undefined)?
AMA1-RON2 inh: 41%; Pf growth 48h: 0%; HCV inh: 18%; SARS PLP yeast: 5%; NS1 inh: 3%; Pf growth 96h: -2%

What do the screens show for `O=[N+]([O-])c1cc(S(=O)(=O)C(F)(F)F)ccc1Sc1nc2ccccc2[nH]1`?
AMA1-RON2 inh: inconclusive; Pf growth 48h: 15µM*; HCV inh: inconclusive; SARS PLP yeast: -23%; NS1 inh: 3%

What do the screens show for `CCO[C@H]1OC(C(=O)O)=C[C@@H](c2ccc3c(c2)OCO3)[C@@H]1CCCO`?
AMA1-RON2 inh: 9%; Pf growth 48h: 0%; HCV inh: 2.5µM*; SARS PLP yeast: 0%; NS1 inh: 0%; Pf growth 96h: 26%

What do the screens show for `CC(C)(C)C(=O)Nc1ccc(C(=O)NNC(=O)c2ccccc2)cc1`?
AMA1-RON2 inh: 1%; Pf growth 48h: 46%; HCV inh: -12%; SARS PLP yeast: -9%; Pf growth 96h: 13µM*

Results for O=C1c2ccccc2NC(c2ccccc2O)N1O (centres undefined) ?
AMA1-RON2 inh: 76%; HCV inh: 12%; SARS PLP yeast: 5%; NS1 inh: -3%; Pf growth 96h: inconclusive

What do the screens show for `N#C/C(=C\c1ccncc1)c1ccccn1`?
AMA1-RON2 inh: -3%; Pf growth 48h: inconclusive; HCV inh: inconclusive; SARS PLP yeast: -3%; NS1 inh: 0%; Pf growth 96h: 10µM*

Results for COc1ccc(CNc2ncnc3sccc23)cc1OC ?
AMA1-RON2 inh: 3%; Pf growth 48h: -20%; HCV inh: 6.3µM*; SARS PLP yeast: 3%; NS1 inh: -8%; Pf growth 96h: -13%

Results for CCOC(=O)C1=C(C)N=c2s/c(=C\c3ccc(O)c([N+](=O)[O-])c3)c(=O)n2C1c1ccccc1OC (centres undefined) ?
AMA1-RON2 inh: -5%; Pf growth 48h: inconclusive; HCV inh: 4%; SARS PLP yeast: -10%; NS1 inh: 29%; Pf growth 96h: -95%

How did COc1ccc(OC)c(CNC(=O)CCc2cn(C)c3ccccc23)c1 do in these assays?
AMA1-RON2 inh: 0%; Pf growth 48h: 8%; HCV inh: -17%; SARS PLP yeast: 0%; NS1 inh: -4%; Pf growth 96h: 3.7µM*

What do the screens show for `CCOCCCn1c(=NC(C)=O)c(C#N)cc2c(=O)n3ccccc3nc21`?
AMA1-RON2 inh: -20%; Pf growth 48h: 19%; HCV inh: inconclusive; SARS PLP yeast: 1%; NS1 inh: -1%; Pf growth 96h: 4%
